High-throughput results deposited in PubChem by National Center for Advancing Translational Sciences (NCATS).
FBPA Giardia inh – Giardia lamblia aldolase inhibition. purified Giardia FBPA. Potency, µM (highest dose often 59.6 µM), inactives show at the highest dose activity, negative = inhibition, hits mostly inhibitors. A8B2U2. 0.71% of 290,000 active. AID 2451; also: potency is read from the fitted curve at half-maximal effect; % is scaled to controls: 0 for no effect and ±100 for the full control effect; nearly all actives have a fitted effect of over 55% in size
Target sequence (A8B2U2 whole entry, looked up): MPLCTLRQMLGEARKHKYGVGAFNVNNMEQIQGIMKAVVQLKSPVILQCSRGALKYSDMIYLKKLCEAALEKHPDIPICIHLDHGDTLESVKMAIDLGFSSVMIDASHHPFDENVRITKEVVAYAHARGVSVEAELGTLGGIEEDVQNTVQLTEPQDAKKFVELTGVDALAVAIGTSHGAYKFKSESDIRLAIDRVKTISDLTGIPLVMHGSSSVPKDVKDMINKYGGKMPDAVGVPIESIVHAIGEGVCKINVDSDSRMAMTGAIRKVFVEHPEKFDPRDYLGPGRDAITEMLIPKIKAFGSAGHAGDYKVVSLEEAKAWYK
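40 nM FBPA preincubated 10 min at RT with compound (up to 57.5 uM final), then substrate plus GAPDH/TPI/NAD/arsenate coupling and diaphorase/resazurin added. Fluorescence read after 20 min at RT, 525/598 nm.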
Shiga toxin inh – Shiga toxin inhibition; 9.2% of 290,000 active; Vero cells, Shiga toxin protein synthesis inhibition reporter; AID 2315; inhibition, % at 38.7 µM; in the data active = inhibition mostly above about 28%, no sharp cut-off; inactive = mostly below about 43%; also: 0% is about no effect
Pf growth 48h – inhibits P. falciparum growth in the first generation, 48 h; 5.9% of 310,000 active; P. falciparum luciferase growth in erythrocytes, 48 h; Potency, µM (series often up to 28.7 µM), inactives show at the top dose activity change, negative = inhibition, actives largely listed as inhibitors; also: potency is read from the fitted curve at half-maximal effect; % is scaled to controls: 0 for no effect and ±100 for the full control effect
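First compound was added to culture medium, then infected red cells at 0.1% parasitemia and 2% hematocrit (final). After incubation at 37 C under 5% CO2, luciferase detection reagent was dispensed and light output recorded.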
NS1 function inh – influenza NS1 inhibition; 0.4% of 270,000 active; Potency, µM (highest dose often 46.1 µM), inactives show top-dose activity, positive = more growth; calls by dose curve; also: potency is read from the fitted curve at half-maximal effect; actives are rising curves; nearly all actives have a fitted effect of over 50% in size
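In this qHTS, NS1 from influenza A is expressed in budding yeast, where it slows growth. Cells are switched from glucose to 2% galactose medium (pH 6.0, -URA), treated with compound, and growth recovery is read at OD600.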
Pf growth 96h – P. falciparum growth inhibition at 96 hour, primary screen for plastid delayed-death inhibitors; AID 504834; 6.9% of 320,000 active; Potency, µM (titrated, usually from 28.7 µM), inactives show at the highest dose activity change, negative = inhibition, most hits filed as inhibitors; P. falciparum luciferase reporter growth, 96 h; also: potency is read from the fitted curve at half-maximal effect; % is scaled to controls: 0 for no effect and ±100 for the full control effect
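Cell-based qHTS: luciferase-tagged P. falciparum in erythrocytes (2% hematocrit, 0.05% parasitemia final) incubated with compounds for 96 hours, 37 C, 5% CO2; luciferase detection reagent then added and luminescence measured.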
Cycloheximide cs – affects cycloheximide protein synthesis inhibition readout, counter-screen; cell reporter, cycloheximide protein synthesis inhibition counterscreen; max response, %; 12% of 300,000 active; AID 2314; in the data active = max response mostly above about 13%, no sharp cut-off; inactive = mostly below about 14%; also: read at 38.3 µM for the half of the compounds with a filed dose; 0% is about no effect
Starred values were filed as active, the others as inactive; ? = inconclusive; / = no result shown; [ ] = dose if it differs, or a comment. Rows were chosen to be rich in hits. Some 21% of all compounds tested hit in one or more screens of this group. Unless noted, calls follow the shape of the dose curve; as a rule, active = well fitted curve in the direction sought with a large enough effect; inconclusive = small, poorly fitted or top-dose-only effect, or another doubt; inactive = no such curve, though single readings can be large; an effect the other way counts as inactive or inconclusive.

SMILES	FBPA Giardia inh	Shiga toxin inh	Pf growth 48h	NS1 function inh	Pf growth 96h	Cycloheximide cs
CCn1c(CC(=O)Nc2ccccc2F)nnc1SCC(=O)Nc1nncs1	?	-4	14%	-1%	-11%	3
CC(C)(C)n1ncc2c(=O)n(Cc3ccccc3Br)cnc21	/	/	2.9µM*	/	?	/
CC(=O)C1=C(C)OC(N)=C(C#N)C1c1ccco1 (stereo unspecified)	?	-26	?	7%	?	-2
O=C(c1csnn1)N1CCC2(CCCN(c3ccc(-c4ccccc4)cc3)C2)CC1	-10%	/	/	/	/	/
O=C(Nc1ccc(F)cc1)N1CCCCCC1	-4%	31*	3%	0%	-20%	15*
CCCCC/C(C=O)=C/c1ccccc1	/	/	-2%	/	0%	/
Cn1c(=O)c(-c2ccccc2)nc2cnc(N3CCOCC3)nc21	8%	/	/	/	/	/
COc1ccc2c(c1)O[C@@H](c1ccc3c(c1)OCO3)[C@H](OC(=O)Nc1ccc(C)c(Br)c1)C2=O	0%	/	/	/	/	/
COc1ccccc1OCCCOc1ccc(C)cc1Br	-3%	74*	121%	-19%	-12%	46*
CCCNC(=O)C(=O)N/N=C/c1cccs1	4%	15	31%	0%	25%	21*
CSc1ccccc1OCc1cc(C(=O)N(C)Cc2cnccn2)no1	/	110*	-17%	1%	?	52*
O=C(O)c1ccnc(C(=O)O)c1	1.8µM*	-1	?	4%	9%	10
Cc1cc(Br)c(NC(=O)CN(C)CCOc2ccccc2)c(Br)c1	-4%	24	36%	-5%	-14%	11*
COc1ccc(-c2nn(-c3ccccc3)cc2C(=O)NC(=S)Nc2cc(Cl)ccc2Cl)cc1	1%	-2	2.9µM*	0%	5.2µM*	-2
CSC(N)=NCCC[C@H](N)C(=O)O	0%	/	/	0%	/	/
CC(C)CNC(=O)/C=C/c1cccs1	1%	24	62%	-1%	?	19*
Cc1nc([N+](=O)[O-])cn1CC(O)c1ccccc1 (stereo unspecified)	3%	-16	8%	0%	35%	-2
COc1ccc(C(=O)NNC(=O)c2ccccn2)cc1	-7%	-23	-69%	-27%	113%	-11
Cc1ccc(C)c(NC(=O)C2CCCN(c3cnccn3)C2)c1 (stereo unspecified)	/	-5	0%	2%	86%	-7
Cc1ccc(NCCC(=O)c2cccs2)cc1Cl	-1%	53*	25%	18%	157%	29*
CCOc1ccccc1OCCC(=O)N1CCN(S(=O)(=O)c2ccccc2[N+](=O)[O-])CC1	/	/	12µM*	/	?	/
CC(Cc1ccccc1)NC(=O)c1cc2ccccc2o1 (stereo unspecified)	4%	141*	-23%	-10%	-2%	59*
CCn1cc(C=C2C(=O)NC(=O)NC2=O)c2ccccc21	-1%	9	-7%	3%	11%	2
CC(C)C[C@H](NC(=O)N1CCn2c1nc1ccccc12)C(=O)NCc1ccc2c(c1)OCO2	1%	38	?	-17%	?	5
N#Cc1c(N)nc(N2CCCC2)c(C#N)c1-c1ccc(Cl)cc1	0%	-6	-23%	-3%	218%	-1
CN(C)c1ccc(CNC(=O)CCS(=O)(=O)c2ccc3c(c2)n(C)c(=O)c(=O)n3C)cc1	1%	7	-12%	-22%	1%	-3
COc1cccc(NC(=S)NC2CC3CCCC(C2)N3C2CCCC2)c1 (stereo unspecified)	3%	-6	?	-2%	7%	1
CC(C)(C)n1[nH]c2c3c(ccc2c1=O)C(=O)c1ccccc1C3=O	?	44	1.3µM*	-8%	/	24*
COc1ccccc1OCC(=O)Nc1nc(C)c(C)s1	-14%	91*	174%	-17%	?	27*
O=C(Nc1ccccc1N1CCOCC1)c1cccnc1	6%	32	8%	/	33%	-1
